# Laboratory results from PMC11062922 (Nature Chemical Biology, 2023).
# Like-named read-outs stand apart in the source and are kept apart here.
# Key:
# Parameters in all cases: species or system human, MV4-11 + K-562 + COLO205 + SK-N-BE2 + OVCAR-8
# CDC42BPA = details: read-out: apparent Kd, n = 1
# CDC42BPB = details: read-out: apparent Kd, n = 1
# RPS6KA4 = details: read-out: apparent Kd, n = 1
# ATM = details: read-out: apparent Kd, n = 1
# STK10 = details: read-out: apparent Kd, n = 1
# AURKA = details: read-out: apparent Kd; compound concentrations: 100 nM and 1000 nM (sheet 'Samples'), CATDS: 0.14578513534179899; n = 1
# CDC42BPG = details: read-out: apparent Kd, n = 1
# AURKB = details: read-out: apparent Kd, n = 1
# CDK2 = details: read-out: apparent Kd, n = 1
# CDK9 = details: read-out: apparent Kd, n = 1
# PDGFRB = details: read-out: apparent Kd, compound concentrations: 100 nM and 1000 nM (sheet 'Samples'), n = 1
# TTK = details: read-out: apparent Kd, n = 1
# CAMKK2 = details: read-out: apparent Kd; compound concentrations: 100 nM and 1000 nM (sheet 'Samples'), CATDS: 1.7349658835090001E-2; n = 1
# EPHA4 = details: read-out: apparent Kd, compound concentrations: 100 nM and 1000 nM (sheet 'Samples'), n = 1
# EPHA5 = details: read-out: apparent Kd; compound concentrations: 100 nM and 1000 nM (sheet 'Samples'), CATDS: 3.9302113752780102E-2; n = 1
# PRKAG2 = details: read-out: apparent Kd; compound concentrations: 100 nM and 1000 nM (sheet 'Samples'), CATDS: 4.1666716087244697E-2; n = 1
# TNK2 = details: read-out: apparent Kd, compound concentrations: 100 nM and 1000 nM (sheet 'Samples'), n = 1
# CHEK1 = details: read-out: apparent Kd; compound concentrations: 100 nM and 1000 nM (sheet 'Samples'), CATDS: 3.6585074112693398E-2; n = 1
# PHKG2 = details: read-out: apparent Kd; compound concentrations:100 nM and 1000 nM (sheet 'Samples'); n = 1
# [1] = compound concentrations:100 nM and 1000 nM (sheet 'Samples')
compound,measurement,setting,value
CCn1c(-c2nonc2N)nc2cncc(C(=O)N3CC[C@H](N)C3)c21.Cl [SB-772077-B],potency estimated from few doses,CDC42BPA; [1],1170 nM
same,potency estimated from few doses,CDC42BPB; [1],932 nM
same,potency estimated from few doses,RPS6KA4; [1],82.6 nM
Cc1cc(NC(=O)c2cccc(NC(=O)/C=C/CN(C)C)c2)ccc1Nc1nccc(-c2cccnc2)n1 [JNK-IN-7],potency estimated from few doses,ATM; [1],273 nM
NS(=O)(=O)c1cccc(-c2ccc3c(NC(=O)C4CC4)n[nH]c3c2)c1 [SB-741905],potency estimated from few doses,"ATM; compound concentrations: 100 nM and 1000 nM (sheet 'Samples'), CATDS: 0.31609765928995098",205 nM
Nc1nccc(-c2ccc3c(N)n[nH]c3c2)n1 [GSK1034945A],potency estimated from few doses,STK10; [1],1120 nM
COc1cccc(C2=C(c3c(C)n(C)c4ccccc34)C(=O)NC2=O)c1 [RO3300167-000],potency estimated from few doses,AURKA,490 nM
O=C1N=C(NCCc2cccs2)S/C1=C\c1ccc2ncccc2c1 [RO4508348-000],potency estimated from few doses,"ATM; compound concentrations: 100 nM and 1000 nM (sheet 'Samples'), CATDS: 0.23427621692245501",314 nM
Cc1occc1-c1nc(N)c(OC[C@@H](N)Cc2c[nH]c3ccccc23)cc1-c1cc2c(C)n[nH]c2cn1 [GSK1660450B],potency estimated from few doses,CDC42BPA; [1],34.6 nM
same,potency estimated from few doses,CDC42BPB; [1],106 nM
same,potency estimated from few doses,CDC42BPG; [1],65.4 nM
CC(C)N1CC(=O)N(C)c2cnc(Nc3cccc(S(=O)(=O)CCN4CCOCC4)c3)nc21 [BI00009348],potency estimated from few doses,"ATM; compound concentrations: 100 nM and 1000 nM (sheet 'Samples'), CATDS: 0.21813144295739101",112 nM
same,potency estimated from few doses,"STK10; compound concentrations: 100 nM and 1000 nM (sheet 'Samples'), CATDS: 5.40109770146803E-2",1450 nM
NS(=O)(=O)c1ccc(NC=C2C(=O)Nc3ccc4ncsc4c32)cc1 [GW589933X],potency estimated from few doses,"AURKB; compound concentrations: 100 nM and 1000 nM (sheet 'Samples'), CATDS: 1.80896314222295E-2",1370 nM
same,potency estimated from few doses,"CDK2; compound concentrations: 100 nM and 1000 nM (sheet 'Samples'), CATDS: 6.9687110689249002E-2",65.8 nM
same,potency estimated from few doses,"CDK9; compound concentrations: 100 nM and 1000 nM (sheet 'Samples'), CATDS: 2.7445436907685701E-2",414 nM
same,potency estimated from few doses,PDGFRB; CATDS: 2.1122847549312301E-2,826 nM
same,potency estimated from few doses,"RPS6KA4; compound concentrations: 100 nM and 1000 nM (sheet 'Samples'), CATDS: 2.5851222500782998E-2",479 nM
same,potency estimated from few doses,"TTK; compound concentrations: 100 nM and 1000 nM (sheet 'Samples'), CATDS: 2.1205991954571499E-2",817 nM
O=C1N=C(NCCc2ccccc2Cl)S/C1=C\c1ccc2ncccc2c1 [RO4498484-000],potency estimated from few doses,"CDC42BPA; compound concentrations: 100 nM and 1000 nM (sheet 'Samples'), CATDS: 5.5434431749678797E-2",2450 nM
CC(C)(CO)CNC(=O)c1ccc2c(c1)/C(=N/Nc1ccc(S(N)(=O)=O)cc1)C(=O)N2 [GW301784X],potency estimated from few doses,CDK2; [1],87.1 nM
same,potency estimated from few doses,TTK; [1],983 nM
Nc1nc(-c2ccc3c(N)n[nH]c3c2)cc(N2CCCC(NC(=O)c3ccccc3)C2)n1 (stereo not shown) [GSK2286775B],potency estimated from few doses,AURKB; [1],414 nM
CCn1c(-c2nonc2N)nc2cncc(Br)c21 [SB-738004],potency estimated from few doses,CDC42BPA; [1],2130 nM
same,potency estimated from few doses,CDC42BPB; [1],1970 nM
same,potency estimated from few doses,CDK9; [1],1120 nM
NS(=O)(=O)c1ccc(N/N=C2\C(=O)Nc3ccc4ncccc4c32)cc1 [GW305178X],potency estimated from few doses,"CDK2; compound concentrations: 100 nM and 1000 nM (sheet 'Samples'), CATDS: 0.10178285521581799",134 nM
same,potency estimated from few doses,"CDK9; compound concentrations: 100 nM and 1000 nM (sheet 'Samples'), CATDS: 4.6560668202509002E-2",1210 nM
same,potency estimated from few doses,"TTK; compound concentrations: 100 nM and 1000 nM (sheet 'Samples'), CATDS: 4.7574405243594603E-2",1130 nM
COc1cc2ncn(-c3cc(OCc4ccccc4S(C)(=O)=O)c(C#N)s3)c2cc1OC [GSK319347A],potency estimated from few doses,"AURKB; compound concentrations: 100 nM and 1000 nM (sheet 'Samples'), CATDS: 0.10534744790645301",893 nM
Cl.Cl.NCC(NC(=O)c1cc(-c2ccnc3[nH]ccc23)cs1)c1ccccc1.NCC(NC(=O)c1cc(-c2ccnc3[nH]ccc23)cs1)c1ccccc1 (stereo not shown) [GSK1229959A],potency estimated from few doses,CAMKK2,1720 nM
same,potency estimated from few doses,"CDC42BPA; compound concentrations: 100 nM and 1000 nM (sheet 'Samples'), CATDS: 7.2504197887005906E-2",15.3 nM
same,potency estimated from few doses,"CDC42BPB; compound concentrations: 100 nM and 1000 nM (sheet 'Samples'), CATDS: 9.85023329891931E-2",8.96 nM
same,potency estimated from few doses,"CDC42BPG; compound concentrations: 100 nM and 1000 nM (sheet 'Samples'), CATDS: 9.9615433098280207E-2",8.8 nM
same,potency estimated from few doses,"CDK9; compound concentrations: 100 nM and 1000 nM (sheet 'Samples'), CATDS: 1.9893156316103101E-2",801 nM
CN[C@H](C#Cc1c(F)ccc2c1/C(=C/c1[nH]ccc1OC)C(=O)N2)CO.Cl [RO0283049-001],potency estimated from few doses,"CDK2; compound concentrations: 100 nM and 1000 nM (sheet 'Samples'), CATDS: 2.1826327845386101E-2",1310 nM
same,potency estimated from few doses,"RPS6KA4; compound concentrations: 100 nM and 1000 nM (sheet 'Samples'), CATDS: 3.14855312856318E-2",432 nM
same,potency estimated from few doses,"TTK; compound concentrations: 100 nM and 1000 nM (sheet 'Samples'), CATDS: 1.9624563492428401E-2",2080 nM
Cn1cc(C2=C(c3ccc(OC[C@@H](O)CO)cc3)C(=O)NC2=O)c2ccccc21 [RO3208546-000],potency estimated from few doses,EPHA4; CATDS: 3.51410618583008E-2,1520 nM
same,potency estimated from few doses,EPHA5,1120 nM
same,potency estimated from few doses,PRKAG2,967 nM
same,potency estimated from few doses,TNK2; CATDS: 6.2991293235435897E-2,422 nM
NS(=O)(=O)c1ccc(N/C=C2\C(=O)Nc3ccc4ncsc4c32)cc1 [GW297361X],potency estimated from few doses,"CDK2; compound concentrations: 100 nM and 1000 nM (sheet 'Samples'), CATDS: 7.9429171662671896E-2",232 nM
same,potency estimated from few doses,"CDK9; compound concentrations: 100 nM and 1000 nM (sheet 'Samples'), CATDS: 3.67324795233104E-2",1040 nM
same,potency estimated from few doses,"RPS6KA4; compound concentrations: 100 nM and 1000 nM (sheet 'Samples'), CATDS: 3.5375158245813998E-2",1150 nM
same,potency estimated from few doses,"TTK; compound concentrations: 100 nM and 1000 nM (sheet 'Samples'), CATDS: 3.2979280004825598E-2",1400 nM
CNc1nccc(-c2ccc3c(N)n[nH]c3c2)n1 [GSK2206003A],potency estimated from few doses,"STK10; compound concentrations: 100 nM and 1000 nM (sheet 'Samples'), CATDS: 6.2859781396148603E-2",622 nM
COc1cc[nH]c1/C=C1\C(=O)Nc2ccc([N+](=O)[O-])c(N3CC[C@@H](O)C3)c21 [RO0504985-000],potency estimated from few doses,"CDK2; compound concentrations: 100 nM and 1000 nM (sheet 'Samples'), CATDS: 3.3217097054667903E-2",1280 nM
same,potency estimated from few doses,"CDK9; compound concentrations: 100 nM and 1000 nM (sheet 'Samples'), CATDS: 3.1258790077652497E-2",1620 nM
same,potency estimated from few doses,PDGFRB; CATDS: 3.1166812666601599E-2,1640 nM
CCC(CC)(CC)n1cnc2c(N)ncnc21 [SKF-97620],potency estimated from few doses,"ATM; compound concentrations: 100 nM and 1000 nM (sheet 'Samples'), CATDS: 0.160358426493935",43.6 nM
CNCC1CCn2c(c(C3=C(c4cn(C)c5ccccc45)C(=O)NC3=O)c3ccccc32)C1 (stereo not shown) [RO0318676-000],potency estimated from few doses,"CDK2; compound concentrations: 100 nM and 1000 nM (sheet 'Samples'), CATDS: 2.9072745389082302E-2",1540 nM
same,potency estimated from few doses,CHEK1,754 nM
same,potency estimated from few doses,EPHA4; CATDS: 2.83796334007482E-2,1680 nM
same,potency estimated from few doses,TNK2; CATDS: 3.7292246432418498E-2,715 nM
Cl.Cl.NC[C@H](CC1CCCCC1)NC(=O)c1ccc(-c2ccnc3[nH]ccc23)s1.NC[C@H](CC1CCCCC1)NC(=O)c1ccc(-c2ccnc3[nH]ccc23)s1 [GSK1581428A],potency estimated from few doses,CDC42BPA; [1],28.9 nM
same,potency estimated from few doses,CDC42BPB; [1],10.5 nM
COc1cc[nH]c1/C=C1\C(=O)Nc2ccc(F)c(C#C[C@@H](O)[C@@H](N)[C@@H](C)O)c21 [RO0283120-000],potency estimated from few doses,CDK9; [1],1130 nM
same,potency estimated from few doses,PHKG2,669 nM
same,potency estimated from few doses,RPS6KA4; [1],421 nM
same,potency estimated from few doses,TTK; [1],1180 nM
NS(=O)(=O)c1ccc(N/N=C2\C(=O)Nc3ccc(-c4cnco4)cc32)cc1 [GW276655_KCGS],potency estimated from few doses,CDK2; [1],983 nM
Cl.Nc1nc(-c2ccc3c(c2)C(=Cc2cc(Br)c(O)c(Br)c2)C(=O)N3)cs1 [GW407323A],potency estimated from few doses,"CDK2; compound concentrations: 100 nM and 1000 nM (sheet 'Samples'), CATDS: 3.5649543484101501E-2",720 nM
same,potency estimated from few doses,"TTK; compound concentrations: 100 nM and 1000 nM (sheet 'Samples'), CATDS: 2.7527023575449099E-2",2150 nM
COc1ccc(-n2cnc3c(N)ncnc32)cc1 [SKF-97236],potency estimated from few doses,PDGFRB; CATDS: 0.12494680251160301,1970 nM
Cl.Cl.Cl.c1ccc(Oc2ccc(Nc3ccnc4cc(-c5ccc(CN6CCNCC6)o5)ccc34)cc2)nc1.c1ccc(Oc2ccc(Nc3ccnc4cc(-c5ccc(CN6CCNCC6)o5)ccc34)cc2)nc1 [GW567142A],potency estimated from few doses,"AURKB; compound concentrations: 100 nM and 1000 nM (sheet 'Samples'), CATDS: 2.12373497583834E-2",952 nM
same,potency estimated from few doses,TNK2; CATDS: 8.9201711222799504E-2,47.3 nM
